Data as given in PubChem BioAssay AID1619 (SRMLSC, 2009).
The campaign covered roughly 220,000 compounds. About 830 (0.38%) were called active.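 How the source made its calls: active means compound inhibiting the enzyme by more than half at any dose during confirmatory dose-response retesting; inconclusive means strong single-dose inhibitors picked by rank but not retested; inactive means the rest.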 Only a sample is shown. Results with a measured potency or affinity are listed apart.

The compounds below were run against Leucine aminopeptidase (Plasmodium falciparum (isolate 3D7)) (UniProt Q8IL11) (assay: P. falciparum M17LAP inhibitors, primary screen, biochemical, fluorogenic H-Leu-NHMec substrate, 1536-well (AID 1619;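 further: plate controls were full reaction with DMSO carrier for no effect and no enzyme background for full effect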)). Details: recombinant M17LAP, H-Leu-NHMec fluorogenic kinetic assay; at 30 µM; active compounds read high.
Sequence of Leucine aminopeptidase (Plasmodium falciparum (isolate 3D7)) (Q8IL11 whole entry, looked up): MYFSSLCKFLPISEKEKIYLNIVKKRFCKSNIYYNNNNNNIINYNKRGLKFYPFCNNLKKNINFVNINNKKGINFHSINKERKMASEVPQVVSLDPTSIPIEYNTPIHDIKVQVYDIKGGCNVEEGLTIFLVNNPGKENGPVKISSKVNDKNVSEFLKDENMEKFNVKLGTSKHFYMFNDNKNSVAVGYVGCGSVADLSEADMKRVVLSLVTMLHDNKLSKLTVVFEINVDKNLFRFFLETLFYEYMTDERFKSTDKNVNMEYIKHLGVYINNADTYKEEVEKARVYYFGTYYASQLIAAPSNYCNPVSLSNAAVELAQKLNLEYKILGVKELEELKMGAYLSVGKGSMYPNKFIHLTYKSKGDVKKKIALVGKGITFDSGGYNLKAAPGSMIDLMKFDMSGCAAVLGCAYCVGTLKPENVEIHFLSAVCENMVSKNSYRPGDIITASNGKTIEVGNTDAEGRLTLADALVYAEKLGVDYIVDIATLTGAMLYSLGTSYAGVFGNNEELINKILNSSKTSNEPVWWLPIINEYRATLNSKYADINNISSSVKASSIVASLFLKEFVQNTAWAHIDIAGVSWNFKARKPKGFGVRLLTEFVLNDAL

inhibition, inactive:
CNC(=O)N(C1=NCC(C)(C)S1)c1ccc(F)c(Cl)c1 -9.97%
COc1cc(/C=N/Nc2cccc(C)c2)ccc1OC(=O)c1ccco1 -4.8%
CSc1ccc(/C=N/Nc2ccc(Cl)c(C(=O)O)c2)cc1 12.6%
COc1cc(/C=N/Nc2ccccc2)ccc1OC(=O)c1cccs1 1.12%
COc1cc(/C=N/Nc2ccc(Cl)cc2)ccc1OC(=O)c1cccs1 4.49%
O/N=C/c1ccc(OCc2ccccc2)c(Cl)c1 13.4%
COc1cc(/C=N/Nc2ccc3ccccc3c2)ccc1OC(=O)c1ccco1 0.98%
O=C(O)c1cc(N/N=C/c2ccncc2)ccc1Cl 18.2%
O/N=C/c1ccc(OCc2ccccc2)c(Br)c1 6.58%
O=[N+]([O-])c1ccc(C[n+]2cccc3ccccc32)cc1 1.34%
O=C(CN1CCCCC1CO)c1ccc(OC(F)F)cc1 (configuration not stated) 6.93%
Cc1cc(NC(=O)CSc2ncnc3c2cnn3-c2cccc(Cl)c2)no1 1.8%
CCn1cc(Br)c(C(=O)NC(C)c2ccccc2)n1 (configuration not stated) -36.5%
Cc1csc(NC(=O)C2CCN(S(=O)(=O)c3ccc4c(c3)oc(=O)n4C)CC2)n1 8.23%
CC(C)(C)C(=O)N1N=C(c2cccc(NS(C)(=O)=O)c2)CC1c1cccs1 (configuration not stated) 29.7%
O=C(CCNS(=O)(=O)c1cccs1)Nc1nccs1 -0.31%
O=C(Nc1n[nH]c(C2CCCCC2)n1)C1CCCCC1 -5.77%
Nc1n[nH]c(C2CCCCC2)n1 -1.74%
Nn1c(SCc2ccccc2F)nnc1-c1ccncc1 1.35%
CCOC(=O)c1sc(NC(=O)Cn2nnc3sc4c(c3c2=O)CCCC4)nc1C -3.69%
Cn1c(CNC(=O)c2ccco2)nnc1SCC(=O)Nc1cccc(Br)c1 7.38%
C=CCn1c(CNC(=O)c2ccco2)nnc1SCC(=O)Nc1cccc(F)c1 14.5%
CCCn1cnc2c(=S)nc(N)[nH]c21 16.6%
CC(C)c1ccc(-c2nc(N3CCCCCC3)nc3n[nH]c(N)c23)cc1 35.4%
COc1ccc(N2CCN(c3nc(Cl)nc(N4CCOCC4)n3)CC2)cc1 11.3%
CC(C)c1ccc(-c2nc(N3CCCC3)nc3n[nH]c(N)c23)cc1 27.7%
Nc1nc(N2CCOCC2)nc2ccccc12 -12%
c1ccc(-c2nnc(N3CCOCC3)nc2-c2ccccc2)cc1 5.71%
COc1ccc(-c2cc(C(F)(F)F)nc(N3CCOCC3)n2)cc1 4.95%
COCCNC(=S)NNc1ccccc1[N+](=O)[O-] 0.4%
CC(C)=NOc1nc(N2CCOCC2)nc(N2CCOCC2)n1 -6.17%
CCOC(=O)Cn1nnnc1CN(Cc1ccccc1)Cc1cc2cc(CC)ccc2[nH]c1=O -7.17%
CCOC(=O)c1sc(NC(=O)CC)c(C#N)c1C -11.2%
O=C(CN1C(=O)CCC1=O)Nc1ccc(Cc2ccc(NC(=O)CN3C(=O)CCC3=O)cc2)cc1 1.75%
O=C(Cn1cnc2cc([N+](=O)[O-])ccc2c1=O)Nc1ccc2c(c1)CCC2 25.1%
COc1ccc(NC(=O)Cn2cnc3ccccc3c2=O)cc1OC 14.4%
COC(=O)c1ccc(C)c(NC(=O)Cn2cnc3ccccc3c2=O)c1 54.1%
O=C(Cn1cnc2ccccc2c1=O)Nc1ccc2c(c1)OCCO2 5.1%
Cc1ccc(NC(=O)Cn2nnc3ccccc3c2=O)cc1C -2.19%
Cc1ccc(NC(=O)Cn2nnc3ccccc3c2=O)cc1 -0.57%
N#Cc1c(NC(=O)CCn2cnc3ccccc3c2=O)oc(-c2ccccc2)c1-c1ccccc1 -1.46%
N#Cc1c(NC(=O)CSc2ccccn2)oc(-c2ccccc2)c1-c1ccccc1 3.85%
COC(=O)c1ccc(NC(c2ccc(Cl)cc2)P(=O)(OC)OC)cc1 (configuration not stated) 4.43%
CS(=O)(=O)N(CC(=O)Nc1ccc(S(=O)(=O)N2CCCC2)cc1)c1ccccc1 1.45%
Cn1c(SCC(=O)C(C)(C)C)nnc1-c1ccc(F)cc1 0.55%
CN(O)/C=C/C(=O)c1ccc(Br)cc1 -3.22%
C[C@@H]1C[C@H](O)c2cc(Cl)ccc2N1 5.04%
CCOC(=O)C1(CCCc2ccccc2)CCN(C(=O)CCc2cnccn2)CC1 -4.8%
CC(Oc1ccc2c(-c3ccccc3)cc(=O)oc2c1)C(=O)O (configuration not stated) 36.3%
COc1ccc(-c2cc(=O)oc3cc(OCC(C)=O)ccc23)cc1 10.9%
N#C/C(=C\c1cn[nH]c1-c1ccccc1Br)C(=O)O 4.87%
CCCc1cc(=O)n2[nH]c(NCc3ccccc3Cl)nc2n1 23%
Cc1cccc(N(C(=O)c2csnn2)C(C(=O)NC(C)(C)C)c2cccs2)c1 (configuration not stated) 9.85%
CCc1nc(N2CCN(C(C)=O)CC2)c(C#N)c2c1COC(C)(C)C2 -49.5%
O=C(c1cnn(-c2ccccc2)c1)c1ccccc1O -6.3%
O=C(c1cnn(C(=O)c2ccc(O)cc2)c1)c1ccccc1O -4.26%
CCCc1nnc(SCc2ccc(OC)cc2)n1N 9.43%
COc1ccc(-c2nc(-c3cccc(C(F)(F)F)c3)no2)cc1OC -5.65%
Cc1cccc(NC(=O)COc2ccc(/C=C\c3[nH]c(=O)[nH]c(=O)c3[N+](=O)[O-])cc2)c1 23.7%
CNC(=O)CSc1nc(-c2ccccc2)c(-c2ccccc2)o1 3.38%
NC(=O)CSc1nc(-c2ccccc2)c(-c2ccccc2)o1 -9.73%
CC(C)C(=O)Nc1ccc(NC(=O)c2ccccn2)cn1 7.94%
CNC(=O)c1sccc1S(=O)(=O)Cc1c(Cl)cccc1Cl 0.44%
COC(=O)c1cc(C)sc1NC(=O)C1C2C=CC(CC2)C1C(=O)O (configuration not stated) 47%
CCOC(=O)c1sc(NC(=O)C2C3C=CC(C3)C2C(=O)O)nc1C (configuration not stated) 3.83%
CCOC(=O)c1c(NC(=O)C2C3C=CC(CC3)C2C(=O)O)sc(C)c1C (configuration not stated) 46.5%
CCOC(=O)c1c(NC(=O)C2CC2)sc(C)c1CC -1.68%
CCOCCCn1c(=O)c(NC(=O)c2ccc(OCC)cc2)c2n(c1=S)CCCCC2 10.1%
O=C(NCC1CCCO1)C1C2C=CC3(CN(Cc4cccs4)C(=O)C13)O2 (configuration not stated) 15.4%
O=C(NC1CCCC1)C1C2C=CC3(CN(Cc4cccs4)C(=O)C13)O2 (configuration not stated) -3.35%
Cc1ccc(S(=O)(=O)N(C)CCCC(=O)NC(C)(C)C)cc1 -1.26%
O=C1CN(S(=O)(=O)c2ccc(Cl)cc2)CC(=O)N1CCc1ccccc1 -1.31%
COc1ccc(C2=Nn3c(nnc3-c3ccccc3OC)SC2)cc1OC 26.3%
CCOc1ccc(C2=Nn3c(nnc3-c3ccccc3OC)SC2)cc1 8.39%
CC(=O)Nc1nc(CCN2C(=O)c3ccccc3C2=O)cs1 0.9%
Cc1cccc2cc(C(c3nnnn3CC3CCCO3)N3CCCc4ccccc43)c(=O)[nH]c12 (configuration not stated) 10.5%
CC(C)c1ccc(O)c(NC(=O)c2cccnc2)c1 7.21%
CN1C2CCC1/C(=C\c1ccccc1)C(=O)/C2=C\c1ccccc1 5.66%
CN1C2CCC1/C(=C\c1ccccc1Cl)C(=O)/C2=C\c1ccccc1Cl 3.79%
O=c1[nH]cnc2scc(-c3cccs3)c12 -7.24%
COc1ccc(OC)c(S(=O)(=O)n2nnc3ccccc32)c1 56.9%
COc1ccc(Cl)cc1S(=O)(=O)n1nnc2ccccc21 49%
O=S(=O)(Nc1cccc(-c2ccc3nncn3n2)c1)c1ccc(Cl)s1 26.4%
CN(C)c1cccc(-c2nnc(SCCCC#N)o2)c1 -3.34%
CCOC(=O)Cc1csc(NC(=O)NC2(C(F)(F)F)Oc3ccccc3O2)n1 6.11%
CCOC(=O)Cc1csc(NC(=O)NC2(C(F)(F)F)Oc3ccc(Cl)cc3O2)n1 (configuration not stated) 52.5%
C=CCn1c(COC)nnc1SCC(=O)c1ccc(F)cc1 -1.58%
Cc1ccc(C(=O)NN2C(=O)CSC2=S)cc1 33.1%
CC(C)(C)c1ccc(C(=O)NN2C(=O)CSC2=S)cc1 5.92%
COc1ccccc1CNC(=O)CN1C(=O)C(C)N(c2ccc(C)cc2)C1=O (configuration not stated) -0.45%
Cc1ccc(Nc2nc3ccccc3nc2Nc2c(C)n(C)n(-c3ccccc3)c2=O)cc1 -3.59%
O=S(=O)(Nc1nc2ccccc2nc1NCCO)c1cccc(Cl)c1 45%
Cc1c(NS(=O)(=O)c2ccccc2)c(=O)n(-c2ccccc2)n1C -14.2%
Cc1c(Nc2nc3ccccc3nc2NS(=O)(=O)c2cccs2)c(=O)n(-c2ccccc2)n1C 35.4%
Cc1c(Nc2nc3ccccc3nc2N2CCN(c3ccccc3)CC2)c(=O)n(-c2ccccc2)n1C 9.74%
O=S(=O)(Nc1nc2ccccc2nc1NCC1CCCO1)c1cccc(Cl)c1 (configuration not stated) 12.2%
Cc1ccc(N(Cc2cc3ccccc3[nH]c2=O)S(=O)(=O)c2ccccc2)cc1 9.01%
